Consider 107 compounds from PubChem BioAssay AID1240 (Sanford-Burnham Center for Chemical Genomics, 2008).

The structures appear in SMILES notation. The whole screen tested about 50,000 compounds, of which about 800 (1.6%) showed an effect of 50% or more. For the sample, strong results were picked, then their nearest neighbours and some compounds at random.

The experiment deals with Bcl-2-like protein 10 (Homo sapiens) (UniProt Q9HD36). Description: Phenotype converters, Bcl-B/TR3 peptide binding displacement, primary biochemical FP (AID 1240).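 Further: 0% = Bcl-B with tracer peptide and DMSO and 100% = tracer peptide lacking Bcl-B.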 The settings on record: GST-Bcl-B / FITC-TR3 peptide fluorescence polarization; stronger effect = higher value; compound at 3.75 mg/L. (In fluorescence polarisation assays a small probe gives low polarisation when free and higher when bound to something large.)
Chain of Bcl-2-like protein 10 (Homo sapiens) (Q9HD36 whole entry, looked up): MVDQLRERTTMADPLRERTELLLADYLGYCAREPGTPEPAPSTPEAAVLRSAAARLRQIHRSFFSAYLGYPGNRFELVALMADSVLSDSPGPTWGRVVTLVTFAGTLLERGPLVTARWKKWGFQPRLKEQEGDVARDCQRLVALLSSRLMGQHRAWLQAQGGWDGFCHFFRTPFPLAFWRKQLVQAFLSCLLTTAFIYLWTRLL
As to `CCOC(=O)c1c(NC(=O)c2cc(Cl)ccc2[N+](=O)[O-])sc(C(=O)N(CC)CC)c1C`, the displacement was -1.1%.

As to `COc1cccc(C2C(C(=O)Nc3ccccc3)=C(C)N=c3s/c(=C\c4sccc4C)c(=O)n32)c1` (configuration not stated), the displacement was 46.7%.

For the compound `O=C1NC(=Nc2ccc(O)cc2)S/C1=C\c1ccc(F)cc1`, the displacement amounted to 7.7%.

On to `O=C(NCCO)/C(=C/c1cccc([N+](=O)[O-])c1)NC(=O)c1cccs1`, for which the displacement worked out at 0%.

Turning to `O=C(O)c1ccccc1S(=O)CCO` (configuration not stated), the displacement is 6.8%.

Regarding `CN1C(=O)/C(=C\c2ccc(OCc3cccc4ccccc34)cc2)SC1=S`, the displacement was -0.8%.

As to `O=C(Nc1nc(-c2ccc(F)cc2)cs1)c1ccccc1[N+](=O)[O-]`, the displacement is 8.9%.

In the case of `O=C(NC(=S)Nc1ccc2oc(-c3ccccc3)nc2c1)c1ccccc1`, the displacement is -10.6%.

Regarding `O=C(Nc1ccc(O)c(-c2nc3ccccc3s2)c1)c1ccc2c(c1)OCCO2`, the displacement came to 82.5%.

As to `CCOc1cccc(=[O+]CC)c2c(C)oc(C)c12`, the displacement is 154%.

For `COc1ccc(OC)c(C2NC(=S)NC(C)=C2C(=O)OCCc2ccccc2)c1` (configuration not stated), the displacement came to 3.9%.

With `O=C1C(Cl)=C(Nc2ccccc2)C(=O)N1c1ccc(Br)cc1`, the displacement was determined as 6.4%.

Regarding `COc1ccc(N2C(=O)NC(=O)/C(=C/c3ccc(OCCOc4ccc(C)cc4)c(OC)c3)C2=O)cc1`, the displacement amounted to 12.8%.

Regarding `Cc1ccc(N2C(=O)NC(=O)/C(=C\c3ccc(-c4ccc(C)c([N+](=O)[O-])c4)o3)C2=O)cc1`, the displacement amounted to 151%.

For `O=C(/C=C/c1ccc([N+](=O)[O-])cc1)NC(=S)Nc1ccccc1Cl`, the displacement turned out to be -3.4%.

As for `Cc1cccc(NC(=O)CN(c2cccc(Cl)c2)S(C)(=O)=O)c1`, the displacement was 3.9%.

For `COc1ccc(COCC(O)CN2CC(C)OC(C)C2)cc1OC` (configuration not stated), the displacement is 4%.

As to `Cc1ccsc1/C=c1\sc2nc3ccccc3n2c1=O`, the displacement worked out at -8.5%.

For the compound `CCOC(=O)c1c(-c2ccccc2)oc2ccc(O)c(CN3CCCC(C)C3)c12` (configuration not stated), the displacement stood at 11%.

As for `O=C(Nc1ccccc1C(=O)NCCCn1ccnc1)c1ccccc1`, the displacement worked out at 83.5%.

`O=C(Nc1ccc(Nc2ccccc2)cc1)c1ccc(Cl)cc1Cl`: the displacement was -13.5%.

Take `O=C1/C(=C/c2ccco2)SC(=S)N1c1cccc(C(F)(F)F)c1`: the displacement amounted to 15.4%.

Turning to `Cc1cc(C=C2C(=O)c3ccccc3C2=O)c(-c2ccccc2)n1-c1ccccc1`, the displacement is 68%.

Take `COc1cccc(/C=N/NC(=O)c2cccc(N3CCCC3=O)c2)c1`: the displacement came out at -3.5%.

As for `CCCc1[nH]n(-c2nc3ccccc3s2)c(=O)c1C=NCCc1ccccc1`, the displacement is -1%.

Turning to `O=C(O)CCN1C(=O)/C(=C\c2ccc3c(c2)OCO3)SC1=S`, the displacement is -2.7%.

Consider `COc1ccc(Br)cc1/C=C/C(=O)Nc1ccc(-c2nc3ncccc3o2)cc1`, for which the displacement came to -4.5%.

Turning to `CCOC(=O)c1c(NC(=O)c2ccc(Cl)cc2Cl)sc(C(N)=O)c1C`, the displacement was 88.7%.

As to `O=C(Nc1ccccc1)Nc1nnc(SCc2ccc(F)cc2)s1`, the displacement was 13.5%.

As to `CCOn1c(=O)c(-c2ccccc2)[n+]([O-])c2ccccc21`, the displacement was 18.9%.

Consider `CS(=O)(=O)N(Cc1ccc(C(=O)Nc2ccc(CC#N)cc2)cc1)c1ccccc1`, for which the displacement is -7%.

Consider `COc1ccc(-c2csc(/C(C#N)=C\c3ccc(C)s3)n2)cc1`, for which the displacement came to 115%.

For the compound `O=C(O)c1cc(C(=O)O)cc(N2C(=O)c3ccc(Oc4cccc([N+](=O)[O-])c4)cc3C2=O)c1`, the displacement is 3.2%.

For `COC(=O)c1cccc(N2C(=O)C=CC2=O)c1`, the displacement was found to be 1%.

Take `COc1cccc(-n2c(O)c(/C=C3\C=c4ccccc4=N3)c(=O)[nH]c2=O)c1`: the displacement amounted to -0.4%.

As for `OC(COCc1ccc2c(c1)OCO2)CN1CCC(Cc2ccccc2)CC1` (configuration not stated), the displacement was 0.1%.

Turning to `O=C(c1nn2c(C(F)(F)F)cc(-c3ccco3)nc2c1Cl)N1CCN(Cc2ccccc2)CC1`, the displacement came out at 1.1%.

Take `CC(=O)Nc1ccc(NC(=O)CSc2ccccn2)cc1`: the displacement was determined as -2.6%.

For the compound `CCOC(=O)C1=C(C)N=c2s/c(=C\c3ccc(N(C)C)o3)c(=O)n2C1c1ccc(F)cc1` (configuration not stated), the displacement is -22.6%.

Take `Cc1cc2nc(-c3ccc(C)c(NC(=O)/C=C/c4ccco4)c3)oc2cc1C`: the displacement amounted to -5.3%.

On to `Cc1cccn2c(=O)c(/C=N/NC(=O)c3ccccc3O)c(N3CCCCC3)nc12`, for which the displacement was found to be 130%.

For the compound `CCCC(=O)NC(c1ccco1)c1c(O)ccc2ccccc12` (configuration not stated), the displacement was 6.6%.

As to `O=C(O)c1cccc2c1NC(c1ccccc1Br)C1CC=CC21` (configuration not stated), the displacement was 132%.

In the case of `Cc1ccc(OCc2nnc(NC(=O)Nc3cccc(Cl)c3)s2)cc1C`, the displacement was 14.2%.

In the case of `O=C(Nc1cccc2ccccc12)c1ccc(S(=O)(=O)N2CCCCC2)cc1`, the displacement came to -8.9%.

Consider `CC(C)C(=O)Nc1ccc(Cl)cc1C(=O)O`, for which the displacement was 8.1%.

Turning to `CCC1S/C(=N/N=C/c2ccc3c(c2)OCO3)NC1=O` (configuration not stated), the displacement is -13.8%.

`COc1ccc(C(=O)Nc2ccc(N(C)C)cc2)cc1`: the displacement is 6%.

`CCCC1=NN2C(=N)/C(=C/c3ccc(-c4ccc(F)cc4)o3)C(=O)N=C2S1`: the displacement is 135%.

Regarding `COc1ccc(C(=O)N2CCN(C3C4CC5CC(C4)CC3C5)CC2)cc1OC` (configuration not stated), the displacement is -6.5%.

As for `O=C(O)CCCN1C(=O)C(=O)/C(=C(\O)c2ccc(Cl)cc2)C1c1ccc(F)cc1` (configuration not stated), the displacement was determined as -0.6%.

For the compound `COc1ccccc1N1CCN(C(=O)COc2ccc(Cl)cc2C)CC1`, the displacement is -4.5%.

Take `Cc1cccc(N2C(=O)c3ccc(-c4ccc5c(c4)C(=O)N(c4cccc(C)c4)C5=O)cc3C2=O)c1`: the displacement was determined as 6.7%.

Consider `O=Cc1ccc(/C=C2/SC(=S)N(Cc3ccccc3)C2=O)cc1`, for which the displacement is 10.5%.

On to `COc1cc(CN=Cc2c(O)n(-c3ccc(F)cc3)c(=O)[nH]c2=O)cc(OC)c1`, for which the displacement was 84.7%.

On to `O=C1NC(=S)N(c2ccc(Br)cc2)C(=O)/C1=C\c1ccc(-c2ccc([N+](=O)[O-])cc2)o1`, for which the displacement was 16.2%.

For `O=C(CCN1C(=O)c2ccccc2C1=O)NC1CCCC1`, the displacement was determined as 8.5%.

`N#C/C(=C(/O)C(Cl)(Cl)Cl)c1nc2ccccc2[nH]1`: the displacement is -5.5%.

As for `CCOc1cc(C=C2C(=O)NC(=O)NC2=O)ccc1OCc1cccc2ccccc12`, the displacement came out at 58.6%.

Consider `COC(=O)Cn1cc(/C=C2\C(=O)NC(=O)N(c3cc(C)cc(C)c3)C2=O)c2ccccc21`, for which the displacement was determined as -4.6%.

With `O=C(COC(=O)CN1C(=O)c2ccccc2C1=O)Nc1cccc2ccccc12`, the displacement was -8.1%.

Regarding `CC(=O)Nc1ccc(S(=O)(=O)/N=C2\C=CC(=O)c3ccccc32)cc1`, the displacement is 22.2%.

Consider `Cc1cc2c(nc3s/c(=C/c4ccccc4)c(=O)n32)c(Br)c1C`, for which the displacement is -4.6%.

In the case of `COc1ccc(NC(=O)c2ccc(OC)c(OC)c2)cc1Cl`, the displacement came out at 20.4%.

Take `CCOC(=O)c1ccc(NC(=O)CN(c2ccc(Oc3ccccc3)cc2)S(C)(=O)=O)cc1`: the displacement was found to be -2.7%.

For `N/C(Cc1cccc2ccccc12)=N\OC(=O)c1ccc(F)cc1`, the displacement was found to be 31.7%.

`CCOC(=O)c1c(C)n(C)c2c1cc(O)c1ccccc12`: the displacement stood at -0.3%.

Regarding `O=C(Nc1ccc2oc(-c3ccncc3)nc2c1)c1cccnc1`, the displacement was determined as 61.6%.

For the compound `Cc1nc([N+](=O)[O-])cn1-c1cccc(O)c1`, the displacement came to 3%.

For `COC(=O)C1=C(C)N(c2ccc(C)c(C)c2)/C(=C/c2ccco2)C1=O`, the displacement was 8.8%.

As for `CCOc1ccc(-c2cc(C(=O)NN)c3ccccc3n2)cc1`, the displacement was -18%.

Regarding `Cc1cccc(NC(=O)/C(C#N)=C\c2ccc(Sc3ccccc3)o2)c1C`, the displacement stood at 74.9%.

`CCOC(=O)C1=C(C)N=c2s/c(=C\c3cccc(OC)c3O)c(=O)n2C1c1ccccc1` (configuration not stated): the displacement is -0.2%.

As to `COc1ccc(C(=O)/C=C/c2ccc(-c3ccccc3[N+](=O)[O-])o2)cc1`, the displacement is 13.8%.

In the case of `N#C/C(=C/c1ccc(C(=O)O)cc1)C(=O)Nc1cccc(Br)c1`, the displacement amounted to -2.2%.

Turning to `Cc1nc2cc(N=Cc3ccccc3O)ccc2n1C`, the displacement was 12.7%.

For the compound `Cc1ccc(-c2nn(-c3ccccc3)cc2C=O)o1`, the displacement came out at -0.3%.

As for `COc1ccc(C)cc1NC(=O)COc1ccc(Cl)cc1C`, the displacement is -5.2%.

In the case of `CC(=O)NC1=NC(=O)/C(=C\c2cccc([N+](=O)[O-])c2)S1`, the displacement was -42.2%.

On to `CC1=NN(c2ccc(C(=O)O)cc2)C(=O)/C1=C\c1ccc(O)cc1`, for which the displacement came to -50.5%.

Take `CC(C)C(=O)Nc1cc(C(F)(F)F)cc(C(F)(F)F)c1`: the displacement is -2.9%.

Turning to `COc1ccc(N2C(=O)NC(=O)/C(=C/c3ccc(-c4ccccc4[N+](=O)[O-])o3)C2=O)cc1`, the displacement is -46.3%.

With `COc1ccc(/C=C2/N=C(c3ccc(Br)cc3)OC2=O)cc1`, the displacement stood at 99.4%.

For the compound `COc1cc(/C=c2\sc3nc4ccccc4n3c2=O)cc(I)c1OCC(=O)O`, the displacement was -4.2%.

As to `Cc1ccc(/C(O)=C2\C(=O)C(=O)N(c3nncs3)C2c2cccc(Br)c2)cc1` (configuration not stated), the displacement is 18.7%.

For `Cc1c(NC(=O)CCCN2C(=O)/C(=C/c3ccccc3)SC2=S)c(=O)n(-c2ccccc2)n1C`, the displacement was found to be 1.5%.

Take `O=C1NC(=Nc2ccc(Br)cc2)S/C1=C\c1ccc(O)cc1`: the displacement is 10%.

Regarding `COc1ccc(Cc2noc(COc3ccc(Cl)cc3)n2)cc1`, the displacement is 2.7%.

Regarding `O=C1/C(=C\c2cccc(C(F)(F)F)c2)SC(=S)N1Cc1ccccc1`, the displacement came out at 11%.

Consider `CCOn1c(=O)c(-c2cccs2)[n+]([O-])c2ccccc21`, for which the displacement turned out to be 121%.

As to `COc1ccccc1CNC(=O)c1cccc(Cl)c1`, the displacement was determined as -6.1%.

As for `CN(c1ccccc1C(=O)O)C1SC(=O)N(c2ccccc2)C1=O` (configuration not stated), the displacement came out at 138%.

Turning to `C=CCn1c(O)c(C2=c3cc(Cl)ccc3=NC2=O)sc1=S`, the displacement came out at -14.2%.

`O=C(O)c1cccc2c1NC(c1cccc3ccccc13)C1CC=CC21` (configuration not stated): the displacement is 25.1%.

As to `O=c1oc2cc(OCc3ccc(F)cc3)ccc2cc1-c1nc2ccccc2s1`, the displacement came out at 52.5%.

For the compound `N#C/C(=C\c1ccc(I)o1)c1ccccc1`, the displacement worked out at -34%.

Take `CCOC(=O)c1c(C)[nH]c(N=Nc2ccc(C)cc2)c1C`: the displacement was 2.4%.

On to `O=C1NC(=O)N(c2ccccc2)C(=O)/C1=C/c1ccc(N2CCCC2)cc1`, for which the displacement is -30.2%.

Consider `CCN(CC)c1ccc(/C=C2\C(=O)NC(=O)N(c3ccc(OC)cc3)C2=O)c(OC)c1`, for which the displacement is 10%.

Take `O=C(CCCN1C(=O)/C(=C\c2cccs2)SC1=S)Nc1nccs1`: the displacement worked out at 114%.

On to `COc1cc(/C=C/C(=O)c2c(C)cc(C)[nH]c2=O)cc(OC)c1OC`, for which the displacement was 8.5%.

For `COc1cc(/C=C2\C(=O)NN(c3ccccc3)C2=O)ccc1OCc1ccccc1F`, the displacement came to 8.9%.

In the case of `CCCOP(=O)(OCCC)C(Nc1ccc(Cl)cc1)c1ccc(Br)cc1` (configuration not stated), the displacement is 17.1%.

`O=C(CCN1C(=O)/C(=C/c2cccs2)SC1=S)Nc1ccccn1`: the displacement is 126%.

As for `CCOC(=O)C1=C(C)N=c2s/c(=C\C=C\c3ccco3)c(=O)n2C1c1ccc(OC)cc1` (configuration not stated), the displacement worked out at 63.9%.

Regarding `Cc1ccc(C2=N/C(=C\c3ccccc3)C(=O)O2)cc1`, the displacement amounted to -7.3%.

For the compound `COc1cc(C(=S)N2CCOCC2)cc(OC)c1OC(=O)c1cccc([N+](=O)[O-])c1`, the displacement was found to be 70.4%.
